Assay outcomes (PubChem)
Sampled rows, rich in hits. Any-hit rate of the full collection: about 2.3%.
RGS12 GoLoco inh: qHTS Assay for Inhibitors of RGS12 GoLoco Motif Activity (Red Fluorophore). Potency, µM (series often up to 61.6 µM), for the others: top-dose activity, negative = inhibition, actives largely listed as inhibitors. Guanine nucleotide-binding protein G(i) subunit alpha-1 (Homo sapiens), P63096. AID 880, 2007. actives 0.44% (n = 230,000). Gai1:RGS12 GoLoco peptide FP, rhodamine, 10 min; active = well fitted inhibition curve with a large enough effect, not every such curve was filed as active; inactive = no such curve, though single readings can be large or run the other way; note: potency is the fitted concentration of half-maximal effect; % is set by controls: 0 for no effect and ±100 for the full control effect; nearly all actives have a fitted effect of over 30% in size
HTT aggregate: qHTS Multiplex Assay to Identify Dual Action Probes in a Cell Model of Huntington: Aggregate Formation (GFP); PC12 HttQ103-GFP aggregates, Acumen cytometry, 40 h; Potency, µM (series often up to 46.1 µM), inactives show at the highest dose activity change, negative = inhibition, actives largely listed as inhibitors; actives 1.1% (n = 220,000); AID 1688, 2009; note: potency is the fitted concentration of half-maximal effect; % is set by controls: 0 for no effect and ±100 for the full control effect; nearly all actives have a fitted effect of over 60% in size
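Aggregate formation scored by laser-scanning cytometer (488 excitation, 500–530 emission) in lysed PC12 cells expressing Q103-GFP after 100 nM tebufenozide induction; library tested in dose series, with ATPLite reagent added in the multiplex.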
HTT cytoprotect: qHTS Multiplex Assay to Identify Dual Action Probes in a Cell Model of Huntington: Cytoprotection (ATP). Potency, µM (highest dose often 56.4 µM), for inactives: cytoprotection (ATP increase), actives largely listed as activators. PC12 HTT-Q103 induced, cytoprotection, ATP luminescence, 40 h. actives 0.14% (n = 230,000); note: potency is the fitted concentration of half-maximal effect; % of control where 0% means no effect; nearly all actives have a fitted effect of over 45% in size
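Quantitative HTS on tebufenozide-induced (100 nM) PC12 cells expressing HTTQ103 exon 1–GFP; compounds tested as a concentration series; survival measured via cellular ATP.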
VDR inhibitor: Inhibitors of the vitamin D receptor (VDR): qHTS; VDR-SRC2-3 peptide fluorescence polarization, 2 h; Vitamin D3 receptor (Homo sapiens), P11473; Potency, µM, without a hit: max response, negative = inhibition, hits mostly inhibitors; actives 0.93% (n = 400,000); AID 504847, 2011; note: potency is the fitted concentration of half-maximal effect; % is set by controls: 0 for no effect and ±100 for the full control effect
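Inhibition of the VDR/SRC2-3 peptide interaction is quantified by fluorescence polarization. Compounds (23 nl, pintool) incubate with the reagents for 2 hours at ambient room temperature.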
Coupling enz: qHTS Assay for Inhibitors of Fructose-1,6-bisphosphate Aldolase from Giardia Lamblia: Coupling assay counterscreen. activity change, negative = inhibition, % at 58.2 µM, hits read low. coupling enzyme system counterscreen, AmpLite Red fluorescence. actives 0.67% (n = 290,000); in the data active = activity change below about -30%; note: % is set by controls: 0 for no effect and ±100 for the full control effect
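Counterscreen of the coupled detection system alone, without aldolase: glyceraldehyde-3-phosphate coupling enzymes plus AmpLite Red readout. Compounds at 57.5 uM final, 10 min RT preincubation, 20 min RT reaction, fluorescence 525/598 nm.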
KDM4E inh: qHTS Assay for Inhibitors of Human Jumonji Domain Containing 2E (JMJD2E); Potency, µM (highest dose often 57.1 µM), without a hit: at the top dose activity change, negative = inhibition, usual class: inhibitors; JMJD2E catalytic domain, FDH-coupled NADH fluorescence (FDH is formaldehyde dehydrogenase); AID 2147, 2009; Lysine-specific demethylase 4E (Homo sapiens), B2RXH2; actives 1.6% (n = 230,000); active = well fitted inhibition curve with a large enough effect, not every such curve was filed as active; inconclusive = small, poorly fitted or top-dose-only effect, or another doubt; inactive = no such curve, though single readings can be large or run the other way;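 note: potency is the fitted concentration of half-maximal effect; 0% = wells with enzyme and -100% = buffer wells without enzyme; nearly all actives have a fitted effect of over 50% in size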
Target sequence (B2RXH2 1-337 limits assumed): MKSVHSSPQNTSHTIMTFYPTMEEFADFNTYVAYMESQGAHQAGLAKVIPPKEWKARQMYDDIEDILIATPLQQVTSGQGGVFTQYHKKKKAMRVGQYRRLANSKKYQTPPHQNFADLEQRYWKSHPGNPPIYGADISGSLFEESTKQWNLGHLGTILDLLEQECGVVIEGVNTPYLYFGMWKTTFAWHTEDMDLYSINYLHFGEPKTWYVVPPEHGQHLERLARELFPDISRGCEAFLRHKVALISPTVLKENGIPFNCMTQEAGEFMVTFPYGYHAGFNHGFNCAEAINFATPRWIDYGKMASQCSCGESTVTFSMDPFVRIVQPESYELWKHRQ
Numbers without * were called inactive; ? = inconclusive; / = not tested or not shown; ! = a repeat was not active; [ ] = remark or other dose. Unless noted, calls come from the whole dose curve; as a rule, active = well fitted curve in the direction sought with a large enough effect; inconclusive = small, poorly fitted or top-dose-only effect, or another doubt; inactive = no such curve, though single readings can be large; an effect the other way counts as inactive or inconclusive.

SMILES	RGS12 GoLoco inh	HTT aggregate	HTT cytoprotect	VDR inhibitor	Coupling enz	KDM4E inh
CC1(C)CC(=O)C2=C(C1)OC1=C(C(=O)CC(C)(C)C1)C2c1cc([N+](=O)[O-])cc([N+](=O)[O-])c1O	-2.4%	-0.6%[9.22 µM]	-4.4%[10 µM]	?	-36.3*	1.5%
CCCN(CCC)S(=O)(=O)c1ccc(C(=O)Nc2nnc(-c3cccc(OC)c3)o2)cc1	6.6%	10µM*	/	-3.3%	9.9	-8.0%
COc1ccc(OCC(=O)NC(=S)Nc2ccc(S(=O)(=O)Nc3cc(C)on3)cc2)cc1	/	/	/	-6.3%	5.9	/
[O-][n+]1ccccc1SSc1cccc[n+]1[O-]	-5.3%	5.01µM*	-98.4%	5.62µM*	/	/
Clc1ccccc1-c1nnc2sc(CCc3ccccc3)nn12	-15.2%	-32.5%	-15.7%[0.074 µM]	50.1µM*	-0.3	0.7%
C=CCSc1nnc(NC(=O)c2cccc(S(=O)(=O)N(C)c3ccccc3)c2)s1	62.2%	10µM*	-18.3%[0.074 µM]	-6.5%	13.4	?
CCC(=O)N(Cc1cc(=O)[nH]c2ccccc12)c1ccc(C)cc1	1.7%	7.5%[9.22 µM]	32.6%[10 µM]	5.0%	4.4	-29.0%
CCN(C(=O)c1coc(=O)c(Br)c1)c1ccc2c(c1)OCO2	-19.7%	-5.3%	-10.3%	?	-42.4*	?
CN(C)[C@@H]1C(=O)C(C(=O)NCN2CCCC2)=C(O)[C@@]2(O)C(=O)C3=C(O)c4c(O)cccc4[C@@](C)(O)C3CC12 (some centres undefined)	-31.5%	-18.1%	/	/	-39.4*	?
CCOC(=O)C1=C(C(C)=O)C(c2cccnc2)C(C#N)=C(N)O1 (centres undefined)	-31.2%	-7.9%	14.7%	-11.0%	-33.7*	?
Cc1cc(C)c(NC(=S)NCC2CCN(C(C)c3ccccc3)C2)c(C)c1 (centres undefined)	-4.3%	1.7%	-18.5%	44.7µM*	-48.9*	-3.1%
O=C(CNC(=O)c1cncc(Br)c1)Nc1ccc(F)c(F)c1F	/	/	/	-5.8%	1.5	/
Cc1noc(C)c1C(=O)N1CCC[C@@]2(CCN(c3ncccn3)C2)C1	6.3%	/	-15.9%	-9.9%	1.2	/
N#C/C(=C\c1cccs1)C(=O)c1ccccc1Cl	40.8%	-1.2%[9.22 µM]	3.6%[10 µM]	35.5µM*	-0.1	?
Cc1ccc(Cl)cc1NC(=O)CSC(N)=O	8.9%	-10.4%	-0.7%	44.7µM*	0.6	-5.2%
COc1cc(NC(=S)N(C)C)c(OC)cc1Cl	-0.6%	-6.6%[9.22 µM]	22.3%[10 µM]	1.3%	1.4	3.5%
Cn1c(NCCN(CCO)CCCc2ccc([N+](=O)[O-])cc2)cc(=O)n(C)c1=O	-0.1%	0.3%	3.2%	50.1µM*!	/	/
Cc1ccc(/C=C/C(=O)c2ccc(O)cc2)cc1	-3.2%	9.4%[9.22 µM]	4.3%[10 µM]	15.8%	0.7	-2.5%
COc1ccccc1C(=O)OCc1cc(=O)n2nc(C3CCCCC3)sc2n1	/	/	/	-7.7%	/	/
O=C(Nc1ccc(OCC(F)(F)C(F)F)c(C(F)(F)F)c1)c1ccccc1O	6.9%	5.01µM*	-2.6%[10 µM]	-6.3%	0.2	?
Nc1nc(SCC(=O)O)[nH]c(=O)c1NC(=O)c1ccco1	/	/	/	-9.2%	5.9	/
O=C(NCc1ccccc1F)C(=O)NCC(c1ccco1)S(=O)(=O)c1ccccc1 (centres undefined)	/	/	/	16.9%	/	/
COc1cccc(/C=N/NC(=S)Nc2cccnc2)c1	9.0%	12.3%	-7.5%	-11.9%	0.6	-4.0%
COc1ccc(C2CC(c3ccco3)n3ncnc3N2)cc1 (centres undefined)	5.7%	-3.5%	21.9%[10 µM]	?	2.9	-13.4%
Cc1cccc(OCC(=O)OCc2cc(=O)n3nc(-c4cccs4)sc3n2)c1	/	/	/	11.2%	/	/
CC(=O)Nc1ccc(N=Cc2c(O)c(C(=O)Nc3ccccc3)cc3ccccc23)cc1	14.1µM*	?	16.5%[10 µM]	-14.3%	-12.9	3.6%
